Consider 14 compounds from PubChem BioAssay (EPA / NIEHS).

The nature of assay [1]: TOX21_p53_BLA_p2_viability: Viability Assessment in the Tox21 HCT-116 p53 Agonism Beta-lactamase Assay, Phase 2 (AID 2283591).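 Further: compound exposure lasted 16 h at 37 °C; actives lower the ATP signal meaning cytotoxicity.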 An outline of the steps: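 Cytotoxicity readout: CellTiter-Glo ATP luminescence, 30 min at room temperature, after the beta-lactamase read. Cells were HCT116 exposed 16 h at 37C to compounds pin-transferred at 217-fold dilution from DMSO stocks.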

Assay [2] deals with Cellular tumor antigen p53 (Homo sapiens) (UniProt P04637). The experiment in a line: TOX21_p53_BLA_p2_ratio: Tox21 HCT-116 p53 Agonism Beta-lactamase Assay, Ratio, Phase 2 (AID 2283592). An outline of the steps: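 Cleaved-to-uncleaved substrate ratio (460 vs 530 nm) measured in HCT116 cells with an inducible beta-lactamase reporter linked to p53 activity. Compounds incubated 16 h at 37C before 2 h room-temperature CCF4-AM loading.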
Cellular tumor antigen p53 (Homo sapiens), sequence (P04637 whole entry, looked up): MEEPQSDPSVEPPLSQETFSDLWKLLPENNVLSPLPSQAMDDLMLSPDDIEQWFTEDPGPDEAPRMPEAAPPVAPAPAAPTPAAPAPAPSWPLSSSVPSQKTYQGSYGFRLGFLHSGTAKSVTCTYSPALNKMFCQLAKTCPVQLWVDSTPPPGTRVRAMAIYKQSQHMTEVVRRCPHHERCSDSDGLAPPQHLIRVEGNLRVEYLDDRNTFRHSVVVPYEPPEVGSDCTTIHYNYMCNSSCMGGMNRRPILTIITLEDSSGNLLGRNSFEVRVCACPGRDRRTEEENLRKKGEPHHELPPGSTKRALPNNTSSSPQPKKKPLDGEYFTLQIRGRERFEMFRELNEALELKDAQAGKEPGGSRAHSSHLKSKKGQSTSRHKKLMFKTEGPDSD

A short description of assay [3]: TOX21_p53_BLA_p3_viability: Viability Assessment in the Tox21 HCT-116 p53 Agonism Beta-lactamase Assay, Phase 3 (AID 2283593).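 Further: cells exposed to compound for 16 h before reading.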 An outline of the steps:
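Cellular ATP was quantified by CellTiter-Glo luminescence, read after 30 min at room temperature. Beforehand, HCT116 cells (4000/well) received compound 5 h post-seeding, 217-fold diluted from DMSO, then incubated 16 h at 37C.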

A short description of assay [4]: TOX21_p53_BLA_p5_viability: Viability Assessment in the Tox21 HCT-116 p53 Agonism Beta-lactamase Assay, Phase 5 (AID 2283600). An outline of the steps:
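Viability is taken from cellular ATP content, measured by luciferase luminescence in the same wells after the beta-lactamase ratio read. Cells are seeded at 4000 per well and exposed to DMSO-dissolved compounds, diluted 217-fold, for 16 h.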

Assay [5] has as its target Cellular tumor antigen p53 (Homo sapiens) (UniProt P04637). The experiment in a line: TOX21_p53_BLA_p3_ratio: Tox21 HCT-116 p53 Agonism Beta-lactamase Assay, Ratio, Phase 3 (AID 2283596). An outline of the steps: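 Cells were seeded at 4000/well, rested 5 h at 37C, then dosed with DMSO compound solutions (217-fold dilution) for 16 h. CCF4-AM substrate was loaded for 2 h at room temperature, and the 460/530 nm emission ratio was fitted for gain of signal versus DMSO.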

Assay [6] is described as follows: TOX21_p53_BLA_p4_viability: Viability Assessment in the Tox21 HCT-116 p53 Agonism Beta-lactamase Assay, Phase 4 (AID 2283597).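 Further: hits lower the luminescence signal meaning cytotoxicity.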 An outline of the steps:
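Viability is taken as cellular ATP: after 16 h compound exposure of HCT116 cells and a 2 h room-temperature CCF4-AM substrate step, CellTiter-Glo reagent is added and luminescence is measured 30 min later.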

The target in assay [7] is Cellular tumor antigen p53 (Homo sapiens) (UniProt P04637). The experiment in a line: TOX21_p53_BLA_p5_ratio: Tox21 HCT-116 p53 Agonism Beta-lactamase Assay, Ratio, Phase 5 (AID 2283599). An outline of the steps: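 Beta-lactamase reporter ratio (blue 460 nm over green 530 nm, 405 nm excitation) after 2 h CCF4-AM loading, in HCT-116 cells exposed 16 h at 37 C to compounds pinned at 217-fold dilution. Increases relative to DMSO baseline scored.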

The target is the same in assay [8]. The experiment in a line: TOX21_p53_BLA_p4_ratio: Tox21 HCT-116 p53 Agonism Beta-lactamase Assay, Ratio, Phase 4 (AID 2283601). In outline: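 Signal is the blue/green (460nm/530nm) ratio of cleaved versus uncleaved CCF4-AM substrate, read after 2 h substrate loading. Cells were HCT116 carrying the p53-responsive beta-lactamase reporter, dosed 16 h at 37C, 5% CO2; CellTiter-Glo measured in parallel.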

Inconclusive results are not listed. Calls of active or inactive are those of the source. How the source made its calls: active means hit-call score of the fitted dose curve at least 0.9, where 1 is the maximum; inconclusive means response in the unintended direction; inactive means score below 0.9.

For the compound `ClC(Cl)(Cl)C(Cl)(Cl)Cl`, the compound was called inactive in assay [1], in assay [2], in assay [3] and in assay [4].

As to `COP(=O)(OC)OC(=CCl)c1cc(Cl)c(Cl)cc1Cl`, the outcome in assay [1], in assay [2], in assay [5], in assay [6], in assay [7] and in assay [8] was inactive.

As to `CC(Cl)CCl` (stereo not given), the call in assay [1], in assay [2], in assay [5], in assay [6], in assay [7] and in assay [4] was inactive. Also, the outcome in assay [8] was inactive.

On to `C=CC(=O)OC(C)(C)C`, for which the result in assay [1], in assay [2], in assay [5], in assay [6], in assay [7] and in assay [4] was inactive.

As to `O=[N+]([O-])c1ccc([As](=O)(O)O)cc1`, the compound was called inactive in assay [1], in assay [2], in assay [5], in assay [6], in assay [7] and in assay [4]. Further, in assay [8], the outcome was inactive.

`Clc1ccc([C@@H]2C[C@H]3CC[C@@H]2N3)cn1`: the call in assay [1], in assay [2], in assay [5], in assay [6], in assay [7] and in assay [8] was inactive.

For `C=CCOCC1CO1` (stereo not given), the compound was classed as inactive in assay [1], in assay [2], in assay [5], in assay [6] and in assay [7].

Regarding `CCN(C)N=O`, the compound was classed as inactive in assay [1], in assay [2], in assay [5], in assay [6], in assay [7] and in assay [8].

In general, AC50 refers to the midpoint of the concentration-response curve, whichever way the signal moves. As to `O=C(CCl)c1ccc(Oc2ccc(C(=O)CCl)cc2)cc1`, the outcome in assay [1], in assay [5], in assay [6] and in assay [7] was inactive. Besides, the figures for the AC50 in assay [2] and in assay [8] were 43.4 µM (active) and 41.9 µM (active), respectively.

As to `NCc1cccnc1`, the compound was called inactive in assay [1], in assay [2], in assay [3], in assay [7], in assay [4] and in assay [8].

For `O=P(O)(O)C(Cl)(Cl)P(=O)(O)O`, the result in assay [1], in assay [2], in assay [5], in assay [6], in assay [7] and in assay [4] was inactive. Besides, the outcome in assay [8] was inactive.

On to `Cc1ccc2c(C)cccc2c1`, for which the outcome in assay [1], in assay [2], in assay [5], in assay [6], in assay [7] and in assay [4] was inactive. Further, in assay [8], the result was inactive.

Consider `CN(C)c1ccc(N)cc1`, for which the compound was classed as inactive in assay [1], in assay [5], in assay [6], in assay [7], in assay [4] and in assay [8]. In assay [2], the concentration at half-maximal activity (AC50) was 72 µM (active).

Consider `SCc1ccccc1`, for which the result in assay [1], in assay [2], in assay [3], in assay [7] and in assay [8] was inactive.
